Source: article PMC5540273 (PLoS ONE, 2017)

What was measured:
Details in all cases: concentration: 1 μM, replicates: in singlicate; n = 1
TAK1 = tested on: T1, TAK1
T1 construct: gene MAP3K7

TAOK1 = tested on: TAOK1
TAOK2 = tested on: TAOK2
TAOK3 = tested on: TAOK3
TBK1 = tested on: TBK1
TEC = tested on: TEC
TESK1 = tested on: TESK1
TGFBR1 = tested on: TGFBR1
TGFBR2 = tested on: TGFBR2
TIE1 = tested on: TIE1
TIE2 = tested on: T2, TIE2
T2 construct: gene TEK

TLK1 = tested on: TLK1
TLK2 = tested on: TLK2
TNIK = tested on: TNIK
TNK1 = tested on: TNK1
TNK2 = tested on: TNK2
TNNI3K = tested on: TNNI3K
TRKA = tested on: T3, TRKA
T3 construct: gene NTRK1

TRKB = tested on: TRKB
TRKC = tested on: T4, TRKC
T4 construct: gene NTRK3
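Further: KINOMEscan kinase panel screen.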

SMILES | %Inh (TAK1) [%] | %Inh (TAOK1) [%] | %Inh (TAOK2) [%] | %Inh (TAOK3) [%] | %Inh (TBK1) [%] | %Inh (TEC) [%] | %Inh (TESK1) [%] | %Inh (TGFBR1) [%] | %Inh (TGFBR2) [%] | %Inh (TIE1) [%] | %Inh (TIE2) [%] | %Inh (TLK1) [%] | %Inh (TLK2) [%] | %Inh (TNIK) [%] | %Inh (TNK1) [%] | %Inh (TNK2) [%] | %Inh (TNNI3K) [%] | %Inh (TRKA) [%] | %Inh (TRKB) [%] | %Inh (TRKC) [%]
Cl.NS(=O)(=O)c1cccc(Nc2cc(-c3ccc(F)cc3)n[nH]2)c1 [GW824645] | 0 | 0 | 36 | 13 | 35 | 0 | 6 | 23 | 1 | 0 | 2 | 0 | 0 | 45 | 0 | 0 | 0 | 40 | 44 | 31
Cl.c1ccc(Cn2cnc3cc(Nc4ncnc5ccccc45)ccc32)cc1 [GW272142] | 0 | 0 | 0 | 0 | 7 | 11 | 1 | 6 | 0 | 48 | 0 | 0 | 0 | 0 | 0 | 15 | 0 | 0 | 0 | 0
CCS(=O)c1ccc(-c2coc3ccc(-c4nnc(C)o4)cc23)cc1 (stereo not shown) | 21 | 0 | 0 | 0 | 2 | 0 | 0 | 4 | 9 | 0 | 10 | 17 | 0 | 12 | 0 | 3 | 0 | 28 | 5 | 5
Cc1ccc(Oc2ccc(Nc3ncnc4cc[nH]c34)cc2C)cn1 | 30 | 0 | 0 | 0 | 30 | 6 | 13 | 2 | 0 | 0 | 13 | 6 | 12 | 0 | 0 | 12 | 3 | 42 | 14 | 17
COc1cc(Nc2ccnc3ccc(C(F)(F)F)cc23)cc(OC)c1OC [GW577382] | 0 | 0 | 0 | 0 | 4 | 0 | 52 | 8 | 9 | 0 | 0 | 6 | 0 | 0 | 14 | 16 | 24 | 48 | 0 | 14
O=C(Nc1n[nH]c2cc(-c3ccccc3F)ccc12)C1CC1 [SB-733371] | 0 | 52 | 19 | 24 | 0 | 0 | 1 | 0 | 0 | 0 | 26 | 2 | 0 | 76 | 0 | 0 | 0 | 53 | 0 | 19
O=C(Nc1ccc2c(c1)OCO2)NC1CCN(c2ccnc(NCc3ccc(F)cc3)n2)CC1 [GSK1379859] | 0 | 0 | 0 | 2 | 2 | 0 | 0 | 0 | 0 | 0 | 0 | 0 | 0 | 0 | 0 | 7 | 1 | 0 | 15 | 6
COc1cc2ncn(-c3cc(OCc4ccncc4)c(C(N)=O)s3)c2cc1OC [GSK336313] | 0 | 0 | 0 | 0 | 19 | 6 | 0 | 5 | 0 | 100 | 7 | 0 | 0 | 13 | 0 | 5 | 0 | 0 | 0 | 0
